# Results published in ChEMBL document CHEMBL3988442, “University of Dundee, Small-Polar-MMV Screening Library” (2021).
# For part of these data: Entries with a potency or affinity are not part of this list.
# Key:
# Design in all cases: scale not given: direction of the effect not stated beside the values
# [1] = molecular target: Protein translocase subunit SecA (Escherichia coli (strain K12)) (UniProt P10408); experiment: Assay to Identify E. coli SecA ATPase Inhibitors; format: functional; conditions: 30 µM
# Sequence of Protein translocase subunit SecA (Escherichia coli (strain K12)) (P10408 whole entry): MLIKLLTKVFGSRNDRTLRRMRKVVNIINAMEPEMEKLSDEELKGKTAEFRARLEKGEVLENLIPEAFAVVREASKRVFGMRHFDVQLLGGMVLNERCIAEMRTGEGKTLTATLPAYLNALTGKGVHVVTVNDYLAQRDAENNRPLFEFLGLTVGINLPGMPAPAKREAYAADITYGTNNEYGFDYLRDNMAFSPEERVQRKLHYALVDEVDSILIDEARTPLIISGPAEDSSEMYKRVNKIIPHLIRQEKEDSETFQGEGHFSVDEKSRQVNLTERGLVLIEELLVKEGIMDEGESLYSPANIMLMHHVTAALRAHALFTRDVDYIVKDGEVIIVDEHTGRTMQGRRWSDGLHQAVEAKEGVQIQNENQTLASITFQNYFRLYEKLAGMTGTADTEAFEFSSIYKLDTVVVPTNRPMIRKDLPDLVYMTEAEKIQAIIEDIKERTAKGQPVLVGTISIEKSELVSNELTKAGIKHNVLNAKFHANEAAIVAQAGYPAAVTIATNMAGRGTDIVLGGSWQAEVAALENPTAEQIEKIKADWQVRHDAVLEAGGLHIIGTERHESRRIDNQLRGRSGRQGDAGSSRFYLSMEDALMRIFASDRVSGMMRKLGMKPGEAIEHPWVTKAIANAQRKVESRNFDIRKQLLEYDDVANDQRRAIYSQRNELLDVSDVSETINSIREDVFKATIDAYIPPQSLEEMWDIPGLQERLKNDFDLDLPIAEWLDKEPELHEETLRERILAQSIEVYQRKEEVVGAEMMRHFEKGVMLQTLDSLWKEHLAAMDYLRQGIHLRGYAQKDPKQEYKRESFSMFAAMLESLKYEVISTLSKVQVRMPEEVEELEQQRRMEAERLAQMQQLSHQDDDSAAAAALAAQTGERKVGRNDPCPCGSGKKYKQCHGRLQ
# [2] = molecular target: T1, Ubiquitin-activating enzyme e1, putative (Leishmania donovani (strain BPK282A1)) (UniProt E9BSI1); experiment: Leishmania donovani Ubiquitin Activating Enzyme (LdE1); format: functional; conditions: 30 µM
# T1 sequence (whole entry): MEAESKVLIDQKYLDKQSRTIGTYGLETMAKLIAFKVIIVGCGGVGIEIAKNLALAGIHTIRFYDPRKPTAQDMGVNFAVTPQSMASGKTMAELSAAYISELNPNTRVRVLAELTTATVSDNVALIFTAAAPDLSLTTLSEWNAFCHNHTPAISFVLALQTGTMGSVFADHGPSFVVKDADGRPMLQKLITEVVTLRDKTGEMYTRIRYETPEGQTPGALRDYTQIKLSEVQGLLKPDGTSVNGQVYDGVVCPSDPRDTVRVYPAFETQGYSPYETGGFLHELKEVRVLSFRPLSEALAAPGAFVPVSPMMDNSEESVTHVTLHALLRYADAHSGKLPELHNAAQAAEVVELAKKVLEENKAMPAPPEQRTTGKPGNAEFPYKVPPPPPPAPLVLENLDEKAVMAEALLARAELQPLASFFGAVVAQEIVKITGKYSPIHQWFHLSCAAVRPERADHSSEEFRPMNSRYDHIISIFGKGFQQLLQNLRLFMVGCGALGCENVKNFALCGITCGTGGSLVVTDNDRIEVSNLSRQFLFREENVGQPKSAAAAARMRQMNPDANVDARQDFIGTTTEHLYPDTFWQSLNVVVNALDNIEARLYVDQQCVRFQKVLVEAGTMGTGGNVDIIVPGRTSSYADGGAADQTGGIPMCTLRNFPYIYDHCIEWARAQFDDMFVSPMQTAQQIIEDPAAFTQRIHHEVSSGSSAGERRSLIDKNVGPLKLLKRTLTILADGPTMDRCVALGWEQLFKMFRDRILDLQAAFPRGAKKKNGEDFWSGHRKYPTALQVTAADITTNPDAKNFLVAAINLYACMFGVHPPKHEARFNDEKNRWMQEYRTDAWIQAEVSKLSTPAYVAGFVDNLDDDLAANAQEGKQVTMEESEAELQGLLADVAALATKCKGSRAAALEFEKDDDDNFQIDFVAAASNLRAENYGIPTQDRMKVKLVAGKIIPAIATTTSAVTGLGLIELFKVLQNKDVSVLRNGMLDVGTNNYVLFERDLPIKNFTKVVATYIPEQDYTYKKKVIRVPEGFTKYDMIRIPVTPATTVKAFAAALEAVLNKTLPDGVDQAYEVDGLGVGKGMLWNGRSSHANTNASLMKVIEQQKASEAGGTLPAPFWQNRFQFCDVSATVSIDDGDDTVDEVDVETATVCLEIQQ
# [3] = molecular target: Sialic acid-binding Ig-like lectin 9 (Homo sapiens) (UniProt Q9Y336); experiment: Hs-Siglec9 ALPHAscreen SOP 20170721; conditions: 10 µM
# Sequence of Sialic acid-binding Ig-like lectin 9 (Homo sapiens) (Q9Y336 whole entry): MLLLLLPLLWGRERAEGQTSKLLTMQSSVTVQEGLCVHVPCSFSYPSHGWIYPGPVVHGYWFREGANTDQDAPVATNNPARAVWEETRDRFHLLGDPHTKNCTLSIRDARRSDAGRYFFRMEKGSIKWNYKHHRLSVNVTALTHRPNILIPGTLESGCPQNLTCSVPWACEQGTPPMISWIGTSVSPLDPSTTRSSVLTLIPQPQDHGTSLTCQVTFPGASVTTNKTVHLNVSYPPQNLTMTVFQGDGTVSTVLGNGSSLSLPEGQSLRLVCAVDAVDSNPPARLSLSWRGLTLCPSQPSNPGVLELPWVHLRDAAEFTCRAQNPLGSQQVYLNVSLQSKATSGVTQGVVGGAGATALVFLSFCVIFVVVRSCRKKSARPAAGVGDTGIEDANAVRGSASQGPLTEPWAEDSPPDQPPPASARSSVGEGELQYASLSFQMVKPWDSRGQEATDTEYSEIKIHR
# Trypanosoma cruzi = experiment: Trypanosoma cruzi phosphomannomutase and mannose-1-phosphate guanylyltransferase assay; format: functional; conditions: 10 µM
# [4] = molecular target: T2, Arginase-2, mitochondrial (Homo sapiens) (UniProt P78540); experiment: in vitro enzyme assay to detect the production of urea directly proportional to the activity of Arginase II; format: functional; conditions: 33.3 µM; also: in the data most compounds retested in dose-response had high values
# T2 sequence (whole entry): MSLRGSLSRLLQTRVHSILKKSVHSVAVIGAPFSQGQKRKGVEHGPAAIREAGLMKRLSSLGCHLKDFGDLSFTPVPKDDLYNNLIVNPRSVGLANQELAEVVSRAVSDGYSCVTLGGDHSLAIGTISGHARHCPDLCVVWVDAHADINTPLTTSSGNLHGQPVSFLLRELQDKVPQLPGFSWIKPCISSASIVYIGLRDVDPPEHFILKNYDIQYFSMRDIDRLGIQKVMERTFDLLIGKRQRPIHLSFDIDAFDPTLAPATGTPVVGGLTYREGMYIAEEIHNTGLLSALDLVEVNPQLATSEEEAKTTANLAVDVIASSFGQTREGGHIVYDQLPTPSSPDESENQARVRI
# [5] = molecular target: T3, Proteasome subunit beta (Trypanosoma cruzi) (UniProt O96673); experiment: Trypanosoma cruzi proteasome chymotrypsin-like activity (TcProtChymo) assay.; also: in the data most compounds retested in dose-response had high values; format: functional; conditions: 9.37 µM
# T3 sequence (whole entry): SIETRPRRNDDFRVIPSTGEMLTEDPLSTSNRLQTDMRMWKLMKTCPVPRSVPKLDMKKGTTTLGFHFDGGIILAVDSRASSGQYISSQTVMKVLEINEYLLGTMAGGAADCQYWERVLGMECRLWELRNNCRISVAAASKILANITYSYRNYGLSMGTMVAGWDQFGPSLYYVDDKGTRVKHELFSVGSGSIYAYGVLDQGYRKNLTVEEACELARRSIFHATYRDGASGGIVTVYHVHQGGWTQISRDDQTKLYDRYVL
# Homo sapiens = organism: Homo sapiens; experiment: To identify inhibition of the IFN signalling (Jak-Stat) pathway via expression of an eGFP reporter gene under the control of an IFN-stimulated response element (ISRE) containing MxA promoter.; format: functional; conditions: 30 µM
# [6] = molecular target: T4, Tyrosyl-tRNA synthetase, putative (Trypanosoma cruzi (strain CL Brener)) (UniProt Q4DSP6); experiment: Trypanosoma cruzi tyrosyl tRNA synthetase (TcYRS) _High Tyrosine SOP; format: functional; conditions: 30 µM; also: in the data most compounds retested in dose-response had high values
# T4 sequence (whole entry): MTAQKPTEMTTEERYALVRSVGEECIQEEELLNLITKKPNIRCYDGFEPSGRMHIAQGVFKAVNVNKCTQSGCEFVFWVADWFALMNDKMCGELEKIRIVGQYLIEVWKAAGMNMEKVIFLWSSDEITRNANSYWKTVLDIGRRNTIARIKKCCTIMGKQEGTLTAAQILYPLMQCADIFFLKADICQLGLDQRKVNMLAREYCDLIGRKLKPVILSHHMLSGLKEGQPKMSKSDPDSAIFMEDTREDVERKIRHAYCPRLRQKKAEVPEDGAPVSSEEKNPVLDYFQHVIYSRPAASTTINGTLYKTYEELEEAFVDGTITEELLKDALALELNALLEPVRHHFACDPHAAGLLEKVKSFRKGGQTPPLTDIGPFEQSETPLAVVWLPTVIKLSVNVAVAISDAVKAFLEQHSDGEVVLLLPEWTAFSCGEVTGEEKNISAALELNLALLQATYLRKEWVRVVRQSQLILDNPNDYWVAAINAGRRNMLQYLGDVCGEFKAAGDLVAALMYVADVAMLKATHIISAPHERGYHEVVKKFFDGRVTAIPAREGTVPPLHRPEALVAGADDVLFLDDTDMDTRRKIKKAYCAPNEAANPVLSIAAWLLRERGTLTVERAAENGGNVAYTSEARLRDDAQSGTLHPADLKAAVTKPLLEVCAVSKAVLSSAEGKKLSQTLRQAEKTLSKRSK
# [7] = molecular target: T4, Tyrosyl-tRNA synthetase, putative (Trypanosoma cruzi (strain CL Brener)); experiment: Trypanosoma cruzi tyrosyl tRNA synthetase (TcYRS) SOP; format: functional; conditions: 30 µM
# [8] = molecular target: Chromo domain-containing protein 1 (Saccharomyces cerevisiae (strain ATCC 204508 / S288c) (Baker's yeast)) (UniProt P32657); experiment: ScCHD-1 Enzyme Inhibition Assay; format: functional; conditions: 30 µM; also: in the data most compounds retested in dose-response had high values
# Sequence of Chromo domain-containing protein 1 (Saccharomyces cerevisiae (strain ATCC 204508 / S288c) (Baker's yeast)) (P32657 whole entry, the tested form may be a part): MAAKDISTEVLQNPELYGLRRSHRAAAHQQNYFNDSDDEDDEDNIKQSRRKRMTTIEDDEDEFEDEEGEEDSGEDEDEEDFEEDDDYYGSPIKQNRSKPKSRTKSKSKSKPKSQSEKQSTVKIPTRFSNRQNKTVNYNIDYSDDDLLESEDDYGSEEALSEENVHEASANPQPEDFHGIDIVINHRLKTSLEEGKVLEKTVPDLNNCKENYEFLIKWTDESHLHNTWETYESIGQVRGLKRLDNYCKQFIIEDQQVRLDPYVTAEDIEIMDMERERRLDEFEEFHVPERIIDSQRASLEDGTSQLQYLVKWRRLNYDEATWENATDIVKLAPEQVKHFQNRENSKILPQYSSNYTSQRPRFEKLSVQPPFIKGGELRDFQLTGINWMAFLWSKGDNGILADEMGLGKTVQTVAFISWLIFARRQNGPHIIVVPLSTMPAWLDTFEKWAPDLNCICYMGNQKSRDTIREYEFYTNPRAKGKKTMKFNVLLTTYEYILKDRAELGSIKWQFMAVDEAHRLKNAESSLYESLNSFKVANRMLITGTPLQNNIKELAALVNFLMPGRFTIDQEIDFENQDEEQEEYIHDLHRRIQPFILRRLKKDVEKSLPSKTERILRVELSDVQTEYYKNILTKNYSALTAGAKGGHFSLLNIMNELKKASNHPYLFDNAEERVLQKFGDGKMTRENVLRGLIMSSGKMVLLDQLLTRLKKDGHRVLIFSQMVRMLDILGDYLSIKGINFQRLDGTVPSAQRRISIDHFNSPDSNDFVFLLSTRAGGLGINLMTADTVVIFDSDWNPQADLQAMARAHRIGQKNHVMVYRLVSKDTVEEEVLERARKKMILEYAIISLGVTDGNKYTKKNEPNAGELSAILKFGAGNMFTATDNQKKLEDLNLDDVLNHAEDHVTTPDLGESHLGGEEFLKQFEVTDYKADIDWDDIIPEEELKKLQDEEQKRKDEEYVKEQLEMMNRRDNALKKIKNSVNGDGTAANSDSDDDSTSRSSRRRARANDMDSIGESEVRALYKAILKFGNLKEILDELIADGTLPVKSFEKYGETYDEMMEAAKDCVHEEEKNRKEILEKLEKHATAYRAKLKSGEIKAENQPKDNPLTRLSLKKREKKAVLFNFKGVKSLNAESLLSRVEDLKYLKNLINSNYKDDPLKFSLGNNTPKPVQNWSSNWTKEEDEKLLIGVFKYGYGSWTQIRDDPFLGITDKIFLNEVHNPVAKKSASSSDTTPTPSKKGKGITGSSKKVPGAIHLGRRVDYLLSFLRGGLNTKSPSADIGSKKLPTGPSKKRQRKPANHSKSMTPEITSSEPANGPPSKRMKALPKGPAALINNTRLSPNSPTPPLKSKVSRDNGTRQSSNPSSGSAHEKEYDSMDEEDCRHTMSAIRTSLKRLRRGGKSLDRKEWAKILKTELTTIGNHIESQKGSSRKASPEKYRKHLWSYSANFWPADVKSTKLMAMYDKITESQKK
SMILES,Percent Effect [1] [%],Percent Effect [2] [%],Percent Effect [3] [%],Percent Effect (Trypanosoma cruzi) [%],Percent Effect [4] [%],Percent Effect [5] [%],Percent Effect (Homo sapiens) [%],Percent Effect [6] [%],Percent Effect [7] [%],Percent Effect [8] [%]
Cn1cc(CN2CCC3(CCCN3S(C)(=O)=O)CC2)cn1,-3.77,-1.3,-1.55,-5.36,-0.81,1.15,1.96,-2.63,-25.6,-1.37
COc1ccc(CNCc2ccc(N3CCCCC3)nc2)cc1OC,0.873,15.4,-8.85,5.92,2.87,8.62,2.97,8.13,25.3,-9.53
Cc1cccc(CN2CCc3nnc(CN4CCCC4=O)n3CC2)n1,-3.64,14.3,1.97,-2.06,-2.28,8.67,9.65,4.83,10,-8.05
O=C(c1ccncc1)N1CCC2(CC1)CC(Oc1cccnc1)CO2 (stereo not given),-6.1,-16.9,6.5,2.43,-2.02,5.91,-1.58,3.68,2.56,-0.282
CC(C)c1ncncc1C(=O)NCCN1CCCS1(=O)=O,-3.82,5.13,-1.57,7.98,3.69,3.5,1.77,1.44,10.8,1.18
Cc1ccc(-c2nc(CN3CCn4c(nnc4C4CC4)C3)cs2)o1,2.56,0,-11.3,-0.0939,-2.87,16.3,35.1,5.26,10.8,-4.37
Clc1ccc(OCCCN2CCN(c3cnccn3)CC2)cc1,-2.88,-7.79,9.41,-0.933,-2.66,-2.63,3.86,11.8,23.5,-3.92
CC(C)NC(=O)Nc1ccc(CNCc2cccc(OC(F)F)c2)cc1,-3.77,10.4,-3.29,-2.98,-10,24,25.1,4.9,7.06,-10.9
Cc1cc(NC(=O)CN2CCCC2c2noc(C(C)C)n2)n(C)n1 (stereo not given),0.91,-42.7,2.01,0,-0.444,4.67,-3.3,2.63,5.13,0.723
CN(C)C(=O)CN1C(=O)CCC12CCN(Cc1cccn1C)CC2,-0.209,-1.3,0.456,3,-0.913,11.9,7.89,10.6,20,-9.53
Cc1ccc2oc(C(=O)N3CCCC(n4nc(C)cc4C)C3)cc2n1 (stereo not given),-4.01,10.3,6.58,0.845,1.23,4.01,-2.91,4.31,13.2,3.09
O=C(CCN1CCCN(c2nccs2)CC1)NCC1CCCCC1,-2.39,5.33,1.99,-3.61,0,9.41,3.1,6.84,7.69,-5.72
Cc1cc(N2CCC(CC(N)=O)CC2)nc(-c2ccncc2)n1,-7.29,13,10.8,-1.87,3.07,11.1,-5.86,7.84,21.2,-6.28
CCCn1ccc(C(=O)N2CCOC(c3nc(-c4cccs4)no3)C2)n1 (stereo not given),-2.75,6.67,6.13,-1.18,0,4.76,1.83,5.29,17.5,-17.3
CNc1cncc(C2CCCN2C(=O)c2ccc3oc(C)cc3c2)n1 (stereo not given),-2.25,12,-1.38,3.35,-1.33,16.6,-2.62,3.17,7.5,-26.1
COc1ccc(CC(=O)NC2(C)CCS(=O)(=O)C2)cc1F (stereo not given),-0.834,10.7,-4.85,0.803,-1.77,4.5,8.89,5.79,12.8,-12.7
COCCN1CCN(Cc2cccc(C(N)=O)c2)CC1C (stereo not given),-2.01,29.3,-8.56,2.81,-2.66,17.6,16.2,2.63,12.8,-19.1
Cc1cccc(CN2CCC3(CCN(Cc4ccccn4)C3)C2=O)c1 (stereo not given),-10.9,6.49,0.239,-2.81,3.65,6.95,19,-0.966,0,-12.5
CCN(C)c1ncnc2c1CCN(Cc1ccoc1)CC2,-6.65,19.5,-3.79,8.86,-7.69,18.8,-6.57,3.68,15.4,-1.25
O=C1C(NCc2nnc3n2CCCC3)CCN1CC(F)(F)F (stereo not given),-2.08,2.56,-21.5,8.73,-2.05,1.79,4.98,1.44,8.43,-0.359
CN(Cc1noc(C2CC2)n1)C1CCN(Cc2nnc(C3CC3)o2)C1 (stereo not given),4.16,15.6,-1.39,-6.16,1.02,17.4,20.4,6.86,16.5,-8.04
O=C(c1cc(C2CC2)on1)N1CCCC(n2cncn2)C1 (stereo not given),-3.26,15.4,-20,9.48,-0.82,20.7,15.6,4.31,22.9,30.2
Cc1cncc(C2CCCN(C(=O)c3ccc(C)[nH]c3=O)C2)n1 (stereo not given),-4.08,20,0.301,1.58,-1.33,18.4,-10.4,5.29,17.5,-23.9
CC(C)(C)c1cn2nc(N3CCOC(Cn4cncn4)C3)sc2n1 (stereo not given),-1.88,23.1,-8.45,7.79,-2.46,12.4,13.8,3.35,22.9,-5.11
Cc1nc(CN2CCC(N(C)Cc3noc(C4CC4)n3)C2)oc1C (stereo not given),0.865,18.2,0.312,1.31,0.205,18.8,12.6,12.8,28.2,-10.9
CC(C)CN1CCN(C(=O)NCc2cccnc2-n2cccn2)CC1,-3.93,16,-3.1,-6.02,-2.22,10.4,2.63,5.79,7.69,-11.7
CN(C)[C@@H]1CN(Cc2ccco2)C[C@@H]2CCCO[C@@H]21,-2.22,6.49,-4.86,-5.16,-1.22,9.27,3.2,-0.526,7.69,-3.13
